Several values for one entry are separate records, joined by “and”; a condition that tells them apart may be missing. Equal entries are not always repeated. Compounds without any hit were thinned out: in the full panel of roughly 83,000, 20% have a hit.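 The endpoint reported here, percent growth, reads 100 for growth as untreated, 0 for no net growth and -100 for all cells dead.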 Activity calls are given as the source filed them. The calls were made as follows: active = growth percent below 10; inactive = the rest.
Key:
Assay in all cases: NCI-60 one-dose screen, 48 h (100 = growth as untreated, 0 = no growth, -100 = all killed)
Settings in all cases: 10 µM unless noted
[1] = test system: NCI-H23 lung
[2] = test system: NCI-H226 lung
[3] = test system: NCI-H322M lung
[4] = test system: HOP-62 NSCLC
[5] = test system: NCI-H460 lung
[6] = test system: HOP-92 NSCLC
[7] = test system: NCI-H522 lung
[8] = test system: 786-0 renal
[9] = test system: COLO 205 colon
[10] = test system: A549/ATCC NSCLC

Measured: growth

Nc1ccc(Cl)c(S(=O)(=O)O)c1
inactive: [1] 97% | [2] 97.1% | [3] 89.2% | [4] 100% | [5] 105% | [6] 106% | [7] 99.1% | [8] 104% | [9] 111%

CCC(C)(O)CCC(C)(O)CC (configuration not stated)
inactive: [1] 87.1% | [2] 108% | [3] 102% | [4] 93.5% | [5] 116% | [6] 104% | [7] 103% | [8] 99.3% | [9] 108%

Cc1cnc(N)s1
inactive: [1] 97.5% | [2] 90.6% | [3] 99.6% | [4] 78.3% | [5] 105% | [6] 91.3% | [7] 77.9% | [8] 106% | [9] 102%

NC1=NC(c2ccccc2)N=C(Nc2ccccc2)N1 (configuration not stated)
inactive: [1] 79.5% and 66.5% | [2] 81.7% and 52.5% | [3] 91.5% and 84.7% | [4] 78.1% and 74.8% | [5] 103% and 95% | [6] 81% and 89.1% | [7] 83.8% and 110% | [8] 93.3% and 101% | [9] 91.7% and 63.4%

N=C(N=C(N)N)N1CCOCC1
inactive: [1] 103% and 90.8% | [2] 99.3% and 98.3% | [3] 95.4% and 112% | [4] 94.7% and 106% | [5] 99.8% and 102% | [7] 94.7% and 107% | [10] 103% and 94.2% | [8] 104% and 95.6% | [9] 104% and 107%

CCOC(=N)c1ccc(C(=N)OCC)cc1
inactive: [1] 101% | [2] 100% | [3] 113% | [4] 84.2% | [5] 111% | [6] 93% | [7] 97.3% | [8] 86.8% | [9] 103%

COc1cc([C@@H]2c3cc4c(cc3[C@H](O)[C@H]3COC(=O)[C@@H]23)OCO4)cc(OC)c1OC
44.1% (inactive) and -74.9% (active): [8]
inactive: [1] 12.2% and 13.6% | [2] 51.8% and 45.6% | [3] 38.9% and 23.5% | [4] 15.7%
active: [5] 4.7% and -1.68% | [7] -13.6% and -44.2% | [9] -45.7% and -74.4%
37.5% (inactive) and -7.61% (active): [6]

Oc1cccnc1CN1CCOCC1
inactive: [1] 110% and 95.7% | [2] 99.1% and 95.7% | [3] 98.3% and 102% | [4] 96.6% and 92.7% | [5] 114% and 109% | [6] 88.4% and 84.8% | [7] 93.8% and 120% | [8] 105% and 101% | [9] 102% and 110%

CCOc1ccc(/C=C\C(=O)O)cc1
inactive: [1] 109% | [2] 114% | [3] 107% | [4] 135% | [5] 109% | [6] 86.9% | [7] 115% | [8] 104% | [9] 129%

Cc1ccc(S(=O)(=O)n2ccnc2)cc1
inactive: [1] 102% | [2] 93.5% | [3] 118% | [4] 106% | [5] 104% | [6] 97% | [7] 95.8% | [8] 138% | [9] 120%

Cn1c(-c2ccccc2)cc(=O)cc1-c1ccccc1
inactive: [1] 73.8% | [2] 101% | [3] 97% | [4] 98.3% | [5] 37.8% | [6] 90.3% | [7] 56.4% | [8] 106% | [9] 96.9%

Cc1nc2c(=O)[nH]c(=S)[nH]c2[nH]c1=O
inactive: [1] 108% and 101% | [2] 100% and 104% | [3] 98% and 111% | [4] 108% and 99.1% | [5] 106% and 110% | [6] 111% | [7] 105% and 100% | [8] 112% and 107% | [9] 108% and 115%

CCCCC/C(C)=N\NC(N)=S
inactive: [1] 89.5% | [2] 86% | [3] 90.4% | [4] 89.8% | [5] 94.8% | [6] 93.2% | [7] 89.3% | [8] 101% | [9] 92.8%

COc1cc(NCCCCCCCNC(C)C)c2nccc(C)c2c1
53.8% (inactive) and -5.98% (active): [9]
inactive: [1] 81.4% and 77.1% | [2] 90.9% and 75.7% | [3] 87% and 68.5% | [4] 73.6% and 72.1% | [5] 85.5% and 57.2% | [6] 39.3% and 75.6% | [7] 89.1% and 91.7% | [8] 82.5% and 82.1%

COC1C(OC(N)=O)C(O)C(Oc2ccc3c(O)c(NC(=O)c4ccc(O)c(CC=C(C)C)c4)c(=O)oc3c2C)OC1(C)C (configuration not stated)
inactive: [1] 104% and 93.7% | [2] 104% and 90.5% | [3] 105% and 102% | [4] 101% and 98.5% | [5] 116% and 94.9% | [6] 78.6% | [7] 44.3% and 131% | [8] 94.2% and 101% | [9] 108% and 104%

CCOP(=O)(OCC)/C(C#N)=C/c1c(C)[nH]c2ccccc12
inactive: [1] 103% | [2] 84% | [3] 107% | [4] 89.1% | [5] 101% | [6] 84% | [7] 87.1% | [8] 106% | [9] 107%

OCCS
inactive: [1] 93.7% | [2] 98.8% | [3] 101% | [4] 97.3% | [5] 106% | [6] 95.2% | [7] 102% | [10] 95.1% | [8] 94.2% | [9] 107%

CCOP(C)(=O)/C(Cc1ccc(OC)c(OC)c1)=N\O (configuration not stated)
inactive: [1] 97.1% | [2] 96% | [3] 90.5% | [4] 98.7% | [5] 105% | [6] 100% | [7] 102% | [8] 103% | [9] 112%

CCOC(=O)c1ccncc1
inactive: [1] 109% | [2] 91.3% | [3] 106% | [4] 98.5% | [5] 104% | [6] 108% | [7] 98.3% | [8] 106% | [9] 103%

O=C1c2ccccc2CN1c1ccccc1
inactive: [1] 94.2% | [2] 98.8% | [3] 107% | [4] 107% | [5] 103% | [6] 104% | [7] 74.7% | [8] 94.7% | [9] 105%

COc1ccc(CCN=Cc2ccc(Cl)cc2)cc1OC
inactive: [1] 100% | [2] 112% | [3] 106% | [4] 107% | [5] 113% | [6] 89.6% | [7] 94.8% | [8] 108% | [9] 108%

O=C(O)C1CSCN1 (configuration not stated)
inactive: [1] 113% and 101% | [2] 113% and 98.5% | [3] 93.9% and 74.4% | [4] 99.8% and 96.2% | [5] 125% and 103% | [7] 99.7% and 96.1% | [10] 97.7% and 111% | [8] 90.2% and 101% | [9] 103% and 104%

Cc1cc(Cl)nc(Nc2ccccc2)n1
inactive: [1] 95.9% | [2] 91.2% | [3] 92% | [4] 62.9% | [5] 103% | [6] 91.2% | [7] 91% | [8] 93.8% | [9] 114%

N#Cc1ccc(/C=C/C(=O)c2ccccc2)cc1
inactive: [1] 100% and 95.2% | [2] 105% and 107% | [3] 93.2% and 98.2% | [4] 96.6% and 110% | [5] 78.7% and 106% | [6] 73.1% and 85.7% | [7] 83.1% | [8] 102% | [9] 81.6% and 113%

Reference: PubChem BioAssay (NCI)
